Assay [1] addresses Estrogen receptor (Homo sapiens) (UniProt P03372). The experiment in a line: qHTS assay to identify small molecule antagonists of the estrogen receptor alpha (ER-alpha) signaling pathway using the BG1 cell line in the presence of 0.1 nM 17-beta-estradiol (AID 1259244). Also: nearly all actives have a fitted effect of over 50% in size. The gist of the method:
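Luciferase signal from VM7Luc4E2 ERE-reporter cells, co-dosed with test compound and 0.1 nM final 17beta-estradiol for 22 h, read with ONE-Glo.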
(In general: In qHTS, concentration-response curves come from the screen itself.)

Assay [2] in a line: qHTS assay to identify small molecule HDAC inhibitors (AID 1259364). Also: potency is read from the fitted curve at half-maximal effect.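 Also: wild-type HCT-116 cells with endogenous class I/II HDAC activity; nearly all actives have a fitted effect of over 45% in size.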 The procedure, abridged: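 HCT-116 wt cells, 1,500/well, overnight attach. Compounds (DMSO) 2 h, 37 °C. HDAC-Glo I/II, 30 min RT. Luminescence.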
A short description of assay [3]: qHTS assay to identify small molecule HDAC inhibitors - cell viability counter screen (AID 1259365). Also: series mostly up to about 92 µM; nearly all actives have a fitted effect of over 50% in size. The procedure, abridged:
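Wild-type HCT-116 cells were seeded at 1,500 per well, incubated overnight at 37 C, then exposed to compounds in DMSO for 2hr. Viability was read by CellTiter-Glo luminescence after 30min at room temperature.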

The nature of assay [4]: qHTS assay to identify small molecule agonists of the sonic hedgehog signaling (Shh) pathway - cell viability counter screen (AID 1259366). Also: nearly all actives have a fitted effect of over 50% in size. The procedure, abridged: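 NIH/3T3-derived 3T3 Gli1-Luc cells (stable Gli1-responsive firefly luciferase reporter) were seeded, rested 4 hr at 37 C/5% CO2, then exposed to compounds in DMSO for 24 hr; viability was read by CellTiter-Fluor fluorescence in the same wells.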

Assay [5] is described as follows: qHTS assay to identify small molecule antagonists of the sonic hedgehog signaling (Shh) pathway - cell viability counter screen (AID 1259367). Also: nearly all actives have a fitted effect of over 55% in size. The gist of the method: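 Viability was read by CellTiter-Fluor fluorescence in the same wells, reagent added 23 hr into compound treatment and incubated 1 hr at 37C. The 3T3 Gli1-Luc reporter cells (2,000/well) received conditioned medium after compound and ran 24 hr.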

Assay [6] is described as follows: qHTS assay to identify small molecule agonists of the sonic hedgehog signaling (Shh) pathway (AID 1259368; calls by dose curve; also: series mostly up to about 92 µM; nearly all actives have a fitted effect of over 15% in size). The gist of the method:
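Following a 24 hr incubation with DMSO-dissolved compounds at 37 C, 5% CO2, Gli1-Luc NIH/3T3-derived cells received luciferase reagent for 30 min at room temperature prior to luminescence measurement.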

Assay [7] is described as follows: qHTS assay to identify small molecule antagonists of the sonic hedgehog signaling (Shh) pathway (AID 1259369; calls by dose curve; also: nearly all actives have a fitted effect of over 45% in size; also: potency is read from the fitted curve at half-maximal effect). The procedure, abridged: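 Read-out is luminescence from a firefly luciferase gene controlled by the Gli1 response element, in 3T3Gli1-Luc cells pre-incubated 4hr then exposed to compounds and conditioned medium for 24hr.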
Assay [8] in a line: qHTS assay to identify small molecule agonists of the androgen receptor (AR) signaling pathway in the presence of an antagonist - cell viability counter screen (AID 1259379). Also: nearly all actives have a fitted effect of over 25% in size. Also: potency is read from the fitted curve at half-maximal effect. The gist of the method: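 Each compound was tested at 15 concentrations on MDA-kb2 cells in the presence of 3.0uM nilutamide. Viability was measured by CellTiter-Fluor fluorescence after a 16 hr incubation at 37C in a CO2-free atmosphere.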

The nature of assay [9]: qHTS assay to identify small molecule agonists of the estrogen receptor beta (ER-beta) signaling pathway - cell viability counter screen (AID 1259380). Also: nearly all actives have a fitted effect of over 30% in size. Also: potency is read from the fitted curve at half-maximal effect. The procedure, abridged: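 Compounds dissolved in DMSO were pin-transferred onto ER-beta-UAS-bla HEK293T cells that had settled 6 hr, and exposure ran 16 hr at 37C. Following the reporter read, CellTiter-Glo luminescence after 30 min at room temperature indicated cytotoxicity.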

The nature of assay [10]: qHTS assay to identify small molecule antagonists of the estrogen receptor beta (ER-beta) signaling pathway - cell viability counter screen (AID 1259382). Also: series mostly up to about 92 µM; nearly all actives have a fitted effect of over 55% in size. The gist of the method:
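CellTiter-Glo ATP luminescence measured after the LiveBLAzer read in the same wells; ER-beta-UAS-bla HEK293T cells, 16 hr compound treatment with 1nM 17-beta-estradiol agonist at 37C, 5% CO2.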

The target in assay [11] is Estrogen receptor (Homo sapiens) (UniProt P03372). The experiment in a line: qHTS assay to identify small molecule agonists of the estrogen receptor alpha (ER-alpha) signaling pathway in the presence of an antagonist (AID 1259383; calls by dose curve; also: top concentration of the series differs between compounds; nearly all actives have a fitted effect of over 15% in size). The gist of the method: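 Luminescent ERE-luciferase reporter, VM7Luc4E2 cells (endogenous ER-alpha); 10.0nM ICI-182,780 final; 15-point compound titration; 22hr at 37C; ONE-Glo, 30min RT.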

Assay [12] in a line: qHTS assay to identify small molecule agonists or antagonists of the thyroid stimulating hormone receptor (TSHR) signaling pathway - wild type cell line counter screen (AID 1259384; calls by dose curve). The procedure, abridged: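 Counter screen in untransfected Hek293: compounds (15-point titration, triplicate) plus phosphodiesterase inhibitor Ro20-1724 added after 18 h plating; 30 min RT. Intracellular cAMP via competitive d2/cryptate immunoassay, 1 h incubation.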

Assay [13] has as its target Thyrotropin receptor (Homo sapiens) (UniProt P16473). The experiment in a line: qHTS assay to identify small molecule antagonists of the thyroid stimulating hormone receptor (TSHR) signaling pathway (AID 1259385; calls by dose curve; also: nearly all actives have a fitted effect of over 20% in size). The procedure, abridged: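 Antagonist mode: compound-treated TSHR-expressing HEK293 cells were stimulated with 1.5 ng/mL TSH (final) in presence of Ro20-1724 for 30 min at RT. HTRF cAMP detection after 1 h; each compound tested at 15 concentrations, triplicate.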

The target in assay [14] is Progesterone receptor (Homo sapiens) (UniProt P06401). Put plainly: qHTS assay to identify small molecule antagonists of the progesterone receptor (PR) signaling pathway (AID 1346795; active = well fitted inhibition curve with a large enough effect in the signal ratio in the repeat runs, not every such curve was filed as active; the % refers to the signal ratio; also: potency is read from the fitted curve at half-maximal effect). The gist of the method: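 PR-UAS-bla HEK293T cells carrying a UAS-driven beta-lactamase reporter were plated in medium with 2% charcoal-stripped FBS and rested 6 hr at 37C. Compounds were added with 1 nM R5020 (final) for 16 hr, then FRET substrate loaded 2 hr at room temperature.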

The nature of assay [15]: qHTS assay to identify small molecule phospholipidosis (PLD) inducers (AID 1259344; active = well fitted curve in the direction sought with a large enough effect; an effect the other way counts as inactive or inconclusive). The gist of the method: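 Phospholipid accumulation was scored by imaging: fixed, Hoechst-counterstained HepG2 cells stained with LipidTOX Red after 24 h compound exposure at 37 C. Read-outs were pit count and pit intensity per well or per cell, with amiodarone and DMSO controls.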
The nature of assay [16]: qHTS assay to identify small molecule agonists of the estrogen receptor alpha (ER-alpha) signaling pathway in the presence of an antagonist - cell viability counter screen (AID 1259386).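 Also: series mostly up to about 92 µM; cells exposed to compounds for 22 h at 37 °C before the viability read; nearly all actives have a fitted effect of over 30% in size.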 The gist of the method: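 Using estrogen-depleted VM7Luc4E2 cells, the 15-concentration compound series was applied together with 10.0nM ICI-182,780 and incubated 22hr at 37C/5% CO2. Cell viability was then scored by CellTiter-Fluor.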

For assay [17], the target named is Estrogen receptor beta (Homo sapiens) (UniProt Q92731). Put plainly: qHTS assay to identify small molecule agonists of the estrogen receptor beta (ER-beta) signaling pathway (AID 1259377; active = well fitted activation curve with a large enough effect in the signal ratio in the repeat runs, not every such curve was filed as active; the % refers to the signal ratio). The gist of the method: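 ER-beta-UAS-bla HEK293T (GripTite) cells carrying a UAS-driven beta-lactamase reporter, in medium with 2% charcoal-stripped FBS, were exposed to compounds for 16 hr at 37C; LiveBLAzer B/G FRET substrate was then added and fluorescence read after 2 hours at room temperature.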

For assay [18] the target is unchanged. The experiment in a line: qHTS assay to identify small molecule antagonists of the estrogen receptor beta (ER-beta) signaling pathway (AID 1259378; active = well fitted inhibition curve with a large enough effect in the signal ratio in the repeat runs, not every such curve was filed as active; the % refers to the signal ratio). The gist of the method:
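Antagonist mode: compounds added to beta-lactamase reporter HEK293T ER-beta-UAS cells stimulated with E2 (1nM final), 16 hr at 37C. LiveBLAzer B/G FRET substrate, 2 hours room temperature, fluorescence read-out.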

The target of assay [19] is Androgen receptor (Homo sapiens) (UniProt P10275). Put plainly: qHTS assay to identify small molecule agonists of the androgen receptor (AR) signaling pathway in the presence of an antagonist (AID 1259381; calls by dose curve; also: nearly all actives have a fitted effect of over 15% in size). The gist of the method:
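Plated MDA-kb2 cells (3,000/well) were pre-incubated 5hr, given nilutamide (3.0uM final) or buffer, then dosed with compounds in DMSO at 15 concentrations. Luciferase activity was quantified by luminescence after 16hr at 37C.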

In assay [20] the target is Progesterone receptor (Homo sapiens) (UniProt P06401). The experiment in a line: qHTS assay to identify small molecule agonists of the progesterone receptor (PR) signaling pathway (AID 1346784; calls by dose curve; also: nearly all actives have a fitted effect of over 30% in size). The gist of the method:
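PR-UAS-bla HEK 293T cells carrying a UAS-driven beta-lactamase reporter were seeded in medium with 2% charcoal-stripped FBS, preincubated 6 hr at 37C, then exposed to compounds in DMSO for 16 hr; agonism was read by LiveBLAzer B/G FRET fluorescence.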

Several values for one entry are separate records, joined by “and”; a condition that tells them apart may be missing. Equal values may be shown once. Records with an inconclusive call do not appear. Some compounds were tested as several samples or in several runs, with calls that do not always agree. Activity calls are given as the source filed them. Unless noted, calls follow the shape of the dose curve; as a rule, active = well fitted curve in the direction sought with a large enough effect in the repeat runs; inconclusive = weak or mixed curves; inactive = no such curve, though single readings can be large; an effect the other way counts as inactive or inconclusive.

Chain of Estrogen receptor (Homo sapiens) (P03372 whole entry, looked up): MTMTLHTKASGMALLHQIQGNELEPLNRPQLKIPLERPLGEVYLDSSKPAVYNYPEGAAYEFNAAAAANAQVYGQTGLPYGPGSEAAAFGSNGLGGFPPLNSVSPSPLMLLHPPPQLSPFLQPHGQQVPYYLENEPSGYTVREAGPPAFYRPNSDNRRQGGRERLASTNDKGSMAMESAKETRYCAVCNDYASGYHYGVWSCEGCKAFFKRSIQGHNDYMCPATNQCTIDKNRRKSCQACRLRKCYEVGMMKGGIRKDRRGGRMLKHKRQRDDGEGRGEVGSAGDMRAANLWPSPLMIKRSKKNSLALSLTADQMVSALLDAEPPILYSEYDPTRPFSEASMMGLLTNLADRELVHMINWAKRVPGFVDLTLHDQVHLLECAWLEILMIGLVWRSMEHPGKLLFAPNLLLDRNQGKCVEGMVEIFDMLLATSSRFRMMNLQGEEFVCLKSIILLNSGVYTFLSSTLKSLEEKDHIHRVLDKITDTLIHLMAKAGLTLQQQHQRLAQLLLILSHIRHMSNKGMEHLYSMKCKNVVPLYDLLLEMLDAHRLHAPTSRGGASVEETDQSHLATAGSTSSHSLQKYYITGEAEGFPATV
Chain of Progesterone receptor (Homo sapiens) (P06401 whole entry, looked up): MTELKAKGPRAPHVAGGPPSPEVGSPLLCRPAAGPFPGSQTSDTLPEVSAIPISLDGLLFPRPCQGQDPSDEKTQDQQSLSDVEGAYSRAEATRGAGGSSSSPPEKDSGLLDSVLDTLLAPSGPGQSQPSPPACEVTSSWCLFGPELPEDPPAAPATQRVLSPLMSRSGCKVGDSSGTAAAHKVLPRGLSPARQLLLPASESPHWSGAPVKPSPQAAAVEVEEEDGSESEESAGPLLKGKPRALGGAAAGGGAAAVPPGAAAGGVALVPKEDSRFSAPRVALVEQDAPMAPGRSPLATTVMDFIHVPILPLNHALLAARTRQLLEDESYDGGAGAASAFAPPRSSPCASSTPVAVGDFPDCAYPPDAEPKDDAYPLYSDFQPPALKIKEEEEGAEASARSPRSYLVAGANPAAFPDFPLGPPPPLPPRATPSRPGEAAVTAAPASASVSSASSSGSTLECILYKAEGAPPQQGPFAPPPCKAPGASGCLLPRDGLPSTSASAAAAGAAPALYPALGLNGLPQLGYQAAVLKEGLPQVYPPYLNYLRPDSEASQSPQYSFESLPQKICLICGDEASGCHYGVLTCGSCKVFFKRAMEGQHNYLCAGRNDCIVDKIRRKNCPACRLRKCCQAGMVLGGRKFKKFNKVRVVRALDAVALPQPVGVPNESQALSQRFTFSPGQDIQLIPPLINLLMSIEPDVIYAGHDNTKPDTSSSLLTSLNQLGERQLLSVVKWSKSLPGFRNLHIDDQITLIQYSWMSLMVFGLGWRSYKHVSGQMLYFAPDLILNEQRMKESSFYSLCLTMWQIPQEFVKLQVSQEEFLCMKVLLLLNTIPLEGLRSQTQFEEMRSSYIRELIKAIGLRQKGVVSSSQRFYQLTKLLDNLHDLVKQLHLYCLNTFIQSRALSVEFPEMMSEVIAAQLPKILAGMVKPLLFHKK
Chain of Androgen receptor (Homo sapiens) (P10275 whole entry, looked up): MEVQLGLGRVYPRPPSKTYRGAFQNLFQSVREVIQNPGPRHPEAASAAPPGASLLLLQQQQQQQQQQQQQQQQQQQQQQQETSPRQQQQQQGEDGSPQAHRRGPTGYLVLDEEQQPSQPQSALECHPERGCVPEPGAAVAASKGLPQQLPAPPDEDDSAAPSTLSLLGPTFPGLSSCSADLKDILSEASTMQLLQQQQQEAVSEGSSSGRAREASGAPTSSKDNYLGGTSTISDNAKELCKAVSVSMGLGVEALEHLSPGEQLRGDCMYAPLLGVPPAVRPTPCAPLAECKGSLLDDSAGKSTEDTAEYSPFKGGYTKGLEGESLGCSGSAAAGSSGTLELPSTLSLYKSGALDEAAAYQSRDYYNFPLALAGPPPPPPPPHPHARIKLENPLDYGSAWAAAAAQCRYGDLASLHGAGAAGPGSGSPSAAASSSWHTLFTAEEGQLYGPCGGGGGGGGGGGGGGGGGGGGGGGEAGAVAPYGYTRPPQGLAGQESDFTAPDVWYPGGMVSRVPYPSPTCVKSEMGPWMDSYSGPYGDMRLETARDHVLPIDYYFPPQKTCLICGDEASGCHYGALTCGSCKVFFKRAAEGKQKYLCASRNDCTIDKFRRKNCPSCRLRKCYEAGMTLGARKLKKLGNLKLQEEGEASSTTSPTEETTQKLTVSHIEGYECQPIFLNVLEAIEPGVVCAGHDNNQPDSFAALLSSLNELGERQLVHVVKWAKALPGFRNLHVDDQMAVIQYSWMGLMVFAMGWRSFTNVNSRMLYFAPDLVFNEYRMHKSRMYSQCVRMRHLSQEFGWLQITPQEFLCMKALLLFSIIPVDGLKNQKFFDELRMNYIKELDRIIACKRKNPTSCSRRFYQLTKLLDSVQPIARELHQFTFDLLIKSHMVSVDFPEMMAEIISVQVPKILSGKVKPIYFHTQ
Chain of Thyrotropin receptor (Homo sapiens) (P16473 whole entry, looked up): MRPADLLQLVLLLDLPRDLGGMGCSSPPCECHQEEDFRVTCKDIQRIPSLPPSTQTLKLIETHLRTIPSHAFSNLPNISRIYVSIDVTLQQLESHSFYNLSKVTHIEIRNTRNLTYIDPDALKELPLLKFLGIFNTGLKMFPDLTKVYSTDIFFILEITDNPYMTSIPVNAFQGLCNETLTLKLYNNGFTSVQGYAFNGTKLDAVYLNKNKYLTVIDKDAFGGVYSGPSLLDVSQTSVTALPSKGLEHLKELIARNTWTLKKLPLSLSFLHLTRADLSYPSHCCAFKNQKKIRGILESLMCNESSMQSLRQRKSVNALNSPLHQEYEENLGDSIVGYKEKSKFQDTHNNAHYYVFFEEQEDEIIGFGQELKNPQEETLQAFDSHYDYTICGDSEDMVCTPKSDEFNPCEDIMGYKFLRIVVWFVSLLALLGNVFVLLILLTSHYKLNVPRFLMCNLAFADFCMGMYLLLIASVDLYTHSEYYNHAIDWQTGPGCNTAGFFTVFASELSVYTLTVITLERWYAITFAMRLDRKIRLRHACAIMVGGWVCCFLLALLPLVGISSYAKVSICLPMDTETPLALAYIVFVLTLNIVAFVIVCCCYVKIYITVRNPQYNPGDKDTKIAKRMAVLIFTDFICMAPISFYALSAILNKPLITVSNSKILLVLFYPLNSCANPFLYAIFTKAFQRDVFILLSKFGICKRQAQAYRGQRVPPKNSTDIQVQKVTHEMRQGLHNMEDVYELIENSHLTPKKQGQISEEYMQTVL
Chain of Estrogen receptor beta (Homo sapiens) (Q92731 whole entry, looked up): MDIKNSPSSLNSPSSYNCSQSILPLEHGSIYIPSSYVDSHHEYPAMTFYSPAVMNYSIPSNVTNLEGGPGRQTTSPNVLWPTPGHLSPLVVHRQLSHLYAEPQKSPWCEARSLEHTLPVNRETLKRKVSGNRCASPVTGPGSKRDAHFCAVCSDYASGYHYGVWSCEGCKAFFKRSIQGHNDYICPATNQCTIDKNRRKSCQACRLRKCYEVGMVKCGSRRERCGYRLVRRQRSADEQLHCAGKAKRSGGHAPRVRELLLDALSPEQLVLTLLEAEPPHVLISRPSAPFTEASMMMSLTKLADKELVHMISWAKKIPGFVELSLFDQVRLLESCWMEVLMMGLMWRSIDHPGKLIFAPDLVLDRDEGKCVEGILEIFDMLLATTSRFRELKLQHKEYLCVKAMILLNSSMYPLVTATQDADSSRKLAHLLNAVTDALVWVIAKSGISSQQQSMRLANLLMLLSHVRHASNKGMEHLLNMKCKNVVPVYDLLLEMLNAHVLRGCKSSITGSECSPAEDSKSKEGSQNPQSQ

On to `O=C(O)c1nc(Cl)ccc1Cl`, for which the Potency entry in assay [1], in assay [2], in assay [3], in [4], in assay [5] and in [7] was “inactive” each time. The Potency result in assay [8], in assay [9], in [10], in [11], in [12] and in [13] was “inactive” each time. Moreover, the Potency result in assay [14] is “inactive”. The molecule was called inactive in assay [6].
For the molecule `Nc1ccccc1`, the molecule was classed as inactive in assay [15] and in assay [6]. In addition, the Potency entry in assay [2], in [3], in assay [4], in [5], in assay [7] and in [8] was “inactive” throughout. Also, the Potency result in assay [9], in assay [10], in [12], in [13] and in [14] was “inactive” throughout.
On to `Oc1cccc2cccnc12`, for which the call in assay [15] and in assay [6] was inactive. Besides, the Potency entry in assay [2], in [3], in [10] and in assay [16] was “inactive” throughout. Moreover, the Potency in assay [8] is 6.14 µM (active) and 9.69 µM (active) and inactive; in assay [9], 1.38 µM (active) and 1.22 µM (active) and inactive; in assay [14] it was 4.6 µM (active) and inactive.
For the molecule `O=c1[nH]c(=O)n(Cl)c(=O)n1Cl`, the call in assay [15] and in assay [6] was inactive. Moreover, the Potency result in assay [2], in assay [3], in assay [4], in assay [5], in assay [7] and in assay [8] was “inactive” in each case. Also, the Potency result in [9], in [10], in [16] and in assay [14] was “inactive” throughout.
For the molecule `Nc1ccc(-c2ccc(N)cc2)cc1`, the Potency entry in assay [1], in assay [2], in [3], in assay [4], in [5] and in [7] was “inactive” throughout. Further, the Potency entry in [18], in [8], in [9], in assay [10], in assay [11] and in assay [12] was “inactive” each time. The Potency entry in [16] and in assay [14] was “inactive” in each case. For the same molecule, the result in assay [6] and in [17] was inactive.
On to `Cc1cc(Cl)ccc1OCC(=O)O`, for which the Potency result in [1], in [2], in [3], in assay [4], in assay [5] and in assay [7] was “inactive” in each case. The Potency result in [8], in [9], in [10], in [11], in assay [12] and in assay [13] was “inactive” in each case. For the same molecule, the Potency entry in [16] and in assay [14] was “inactive” each time. In addition, the molecule was classed as inactive in assay [6] and in assay [19].
In the case of `CCOP(=S)(OCC)Oc1ccc2c(C)c(Cl)c(=O)oc2c1`, the molecule was called inactive in [15], in assay [6] and in assay [17]. For the same molecule, the Potency entry in assay [2] is “inactive and 11.9 µM (active)”; in [7] it was 13.8 µM (active). Also, the Potency result in assay [3], in [4], in assay [5], in assay [8], in assay [9] and in assay [10] was “inactive” in each case. Besides, the Potency result in assay [12], in [13] and in [20] was “inactive” in each case.
Consider `CC[N+](CC)(CC)CC`, for which the result in assay [15] and in [6] was inactive. Moreover, the Potency entry in [2], in assay [3], in [4], in assay [5], in [7] and in [8] was “inactive” throughout. The Potency entry in assay [9], in [10], in assay [12], in assay [13] and in assay [14] was “inactive” throughout.

(Values after PubChem BioAssay (Tox21).)
